Measurements published in PubChem BioAssay (NCI).
“And” between values parts separate entries of the source, which are not always exact repeats. Equal values may be shown once. The panel holds about 83,000 compounds, 20% with a hit somewhere; the sample as a whole holds those more often.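 Negative percent growth values reflect cell death: -40 means 40% of the cells present at the start died, and -100 means all died.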 The source made the active and inactive calls. The calls were made as follows: active = growth percent below 10; inactive = the rest.

What was measured:
Experiment in all cases: NCI-60 one-dose screen, 48 h (100 = growth as untreated, 0 = no growth, -100 = all killed)
Settings in all cases: 10 µM
[1] = system: NCI-H23 lung
[2] = system: NCI-H226 lung
[3] = system: NCI-H322M lung
[4] = system: NCI-H460 lung
[5] = system: HOP-92 NSCLC
[6] = system: NCI-H522 lung
[7] = system: A549/ATCC NSCLC
[8] = system: COLO 205 colon
[9] = system: 786-0 renal

Measured: growth

Cc1c(-c2ccccc2)[nH]c2ccccc12
inactive: [1] 103% | [2] 95.3% | [3] 108% | [4] 104% | [5] 71.8% | [6] 86.1% | [7] 102% | [8] 115%

O=C1c2cccc3cc([N+](=O)[O-])cc(c23)C(=O)N1CCN1CCCC1
active: [1] -21.7% | [2] -62.2% | [4] -28.8% | [5] 0.989% | [6] -54.1% | [7] -28.6% | [9] -18.8% | [8] -13.8%
inactive: [3] 23.7%

O=C1c2ccccc2CCC1(Br)Br
inactive: [1] 28.9% | [2] 27.1% | [3] 100% | [4] 95% | [7] 96% | [9] 14.8%
active: [6] -70.8% | [8] -68.2%

COc1ccc(C(C#N)=C2C=CC(=NO)C=C2)cc1
active: [2] -14.3% | [6] -24.7%
inactive: [1] 94.9% | [3] 94.3% | [4] 65.8% | [5] 137% | [7] 88.9% | [9] 34.9% | [8] 127%

COc1ccc2oc(-c3ccc(Cl)cc3)c(N3CCN(C)CC3)c2c1
active: [4] -62.6% | [5] -17.1% | [6] -78.2% | [8] -72.5%
inactive: [1] 73.6% | [2] 91% | [3] 113% | [7] 39.6% | [9] 27.2%

Cn1ncc2cc3c(Nc4ccc(Cl)cc4)cccc3nc21
inactive: [1] 85.6% | [2] 94.4% | [3] 104% | [4] 89.8% | [5] 77% | [6] 83.8% | [7] 80% | [9] 89.3% | [8] 96.1%

COc1ccc(N)c2c1C(=O)c1ccccc1C2=O
inactive: [1] 99.6% | [2] 93.5% | [3] 91.1% | [4] 98.1% | [5] 84.1% | [6] 88.6% | [7] 96.7% | [9] 112% | [8] 111%

N#CC(=C1C=CC(=NO)C=C1)c1ccccc1
active: [4] 1.48% | [5] -7.52% | [9] 6.67%
inactive: [1] 35.3% | [2] 44.5% | [3] 66.3% | [6] 39% | [7] 34% | [8] 30.4%

S=C1SCN(CCc2ccccc2)CN1CCc1ccccc1
inactive: [1] 96.5% | [2] 99.4% | [3] 86.5% | [4] 108% | [6] 58.6% | [7] 90.8% | [9] 117% | [8] 99.2%

O=C(CNS(=O)(=O)Cc1ccccc1)NNc1ccccc1
inactive: [1] 92.3% | [2] 72.9% | [3] 75% | [4] 29.4% | [5] 101% | [6] 41% | [7] 55.8% | [9] 76.6% | [8] 75.2%

ClCCn1c(CCl)nc2ccc(Cl)cc21
active: [1] -17.1% | [4] 0.311% | [5] -57.2% | [6] -73.2% | [7] -12.5% | [9] -59.9%
inactive: [3] 99.5%

O=C(NC(=S)Nc1ccccn1)c1ccccc1
inactive: [1] 75.7% | [2] 91.1% | [3] 85.5% | [4] 94% | [5] 79.5% | [6] 82.1% | [7] 101% | [9] 90.1% | [8] 101%

CCOC(=O)[C@]1(Br)CC[C@@]1(Br)C(=O)OCC
inactive: [1] 109% | [2] 91.8% | [3] 92.8% | [4] 117% | [5] 109% | [9] 118% | [8] 116%
active: [6] -6.96%

Cc1cc(C)c(N2C(=O)CC(Sc3ccccc3N)C2=O)c(C)c1 (centres undefined)
inactive: [1] 82.6% | [3] 112% | [4] 95.6% | [6] 78.8% | [7] 74.8% | [9] 112% | [8] 84.8%

CC[C@@]1(OC(=O)CN(C)C)C(=O)OCc2c1cc1n(c2=O)Cc2cc3c(N)cccc3nc2-1
active: [1] -26.7% | [2] -13.4% | [3] -18.6% | [4] -5.75% | [6] -26% | [7] 4.76% | [9] 0.893%
inactive: [8] 17.5%

COc1cc(N)ccc1Nc1c2ccccc2nc2ccccc12
active: [4] 4.72%
inactive: [1] 91.8% | [2] 73.3% | [3] 83.6% | [7] 40.8% | [9] 69.4% | [8] 12.4%

Cn1c2nc3ccccc3c-2nc2ccccc21
inactive: [1] 94.1% and 91.3% | [2] 104% | [3] 99.7% and 88.7% | [4] 86.9% and 86.5% | [5] 77.6% and 79.1% | [6] 102% and 87.8% | [7] 96.1% and 86.3% | [9] 96.6% and 94.4% | [8] 86.7% and 83.9%

O=C(O)c1ccccc1.[Ag]
inactive: [1] 99.3% | [2] 104% | [3] 109% | [4] 100% | [5] 107% | [7] 54% | [9] 108% | [8] 25.8%
active: [6] -25.1%

O=Nc1ccc(Nc2ccccc2)cc1
inactive: [1] 89% | [2] 92.8% | [3] 98.5% | [4] 97.8% | [5] 26% | [6] 66.8% | [9] 80% | [8] 105%
